Results filed as inconclusive are left out. The source made the active and inactive calls. How the source made its calls: active means hit-call score of the fitted dose curve at least 0.9, where 1 is the maximum; inconclusive means response in the unintended direction; inactive means score below 0.9.

From PubChem BioAssay (EPA / NIEHS) come the findings set out here.

Estrogen receptor beta (Homo sapiens), sequence (Q92731 whole entry, looked up, the tested form may be a part): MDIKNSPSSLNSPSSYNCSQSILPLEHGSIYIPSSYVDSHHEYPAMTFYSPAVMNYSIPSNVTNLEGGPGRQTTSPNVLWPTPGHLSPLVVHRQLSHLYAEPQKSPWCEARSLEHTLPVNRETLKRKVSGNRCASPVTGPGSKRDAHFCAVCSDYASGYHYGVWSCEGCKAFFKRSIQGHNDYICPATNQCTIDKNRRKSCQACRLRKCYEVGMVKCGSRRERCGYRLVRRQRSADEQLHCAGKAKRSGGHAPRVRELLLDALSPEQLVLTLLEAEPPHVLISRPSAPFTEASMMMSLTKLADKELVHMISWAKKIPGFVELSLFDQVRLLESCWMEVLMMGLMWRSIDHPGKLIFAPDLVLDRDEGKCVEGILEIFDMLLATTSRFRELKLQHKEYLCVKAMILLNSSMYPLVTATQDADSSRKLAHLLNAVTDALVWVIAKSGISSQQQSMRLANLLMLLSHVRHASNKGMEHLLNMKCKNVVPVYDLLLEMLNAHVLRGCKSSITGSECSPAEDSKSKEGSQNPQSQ

In this assay the target is Estrogen receptor beta (Homo sapiens) (UniProt Q92731). As to the kind of experiment: OT_ER_ERbERb_0480: Odyssey Thera (OT) 8-hour HEK293T Protein-Complementation Assay for Estrogen Receptor-beta/-beta Homodimer (AID 2283357). The protocol:
OT_ER_ERbERb_0480 is a cell-based assay that uses HEK293T, a human kidney cell line, with measurements taken at 8 hours after chemical dosing in a 384-well plate.OT_ER_ERbERb_0480 is one of one assay component(s) measured or calculated from the OT_ER_ERbERb_0480 assay. It is designed to make measurements of protein fragment complementation, a form of binding reporter, as detected with fluorescence intensity signals by Protein-fragment Complementation technology.Data from the assay component OT_ER_ERbERb_0480 was analyzed into 1 assay endpoint. This assay endpoint, OT_ER_ERbERb_0480, was analyzed in the positive analysis fitting direction relative to DMSO as the negative control and baseline of activity. Using a type of binding reporter, measures of receptor for gain-of-signal activity can be used to understand the binding at the pathway-level as they relate to the gene ESR2. Furthermore, this assay endpoint can be referred to as a primary readout, because the performed assay has only produced 1 assay endpoint. To generalize the intended target to other relatable targets, this assay endpoint is annotated to the nuclear receptor intended target family, where the subfamily is steroidal.
Protein-fragment complementation assay, or PCA, is a method for the identification and quantification of protein-protein interactions. In the PCA, the proteins of interest ("bait" and "prey") are each covalently linked to fragments of a third protein (e.g. DHFR, which acts as a "reporter"). Interaction between the bait and the prey proteins brings the fragments of the reporter protein in close proximity to allow them to form a functional reporter protein whose activity can be measured. The OT ER beta / ER beta assay is a homodimer PCA of the ligand binding domain (LBD; amino acids 310-547) of human ER beta stably expressed in HEK293T cells. […] Cells are fixed in 4 percent formaldehyde and stained with Draq5 (BioStatus) to identify cells prior to signal detection. Fluorescent signal in the basal state of the assay is very low and is primarily punctuate and cytoplasmic. Modulation of this assay is quantified as an increase in mean fluorescence intensity in the nucleus (for agonists) or in the nucleus and cytoplasm (antagonists) relative to vehicle controls, and can be quantified on a high content imaging device or a laser scanning cytometer. The latter instrument is favored for this assay because of the rapid mode of data acquisition, the ability to acquire data from the entire cell population in a well (as opposed to a fraction of the well on the high content devices) and the larger dynamic range typically achieved with this instrument. To assess sensitivity of the ER beta/ER beta LBD assay to ligand, cells were treated with the ER agonist 17- beta-estradiol (E2) in 10-point concentration- response format for 8 hours and monitored response on a laser scanning plate cytometer (Acumen eX3; TTP Lab Tech).
As for `CN(C)NC(=O)CCC(=O)O`, the concentration at half-maximal activity (AC50) (as a rule, the concentration giving half of the maximal activity seen) is 50 µM (active).
Take `CSc1nc(NC(C)C)nc(NC(C)C)n1`: the compound was classed as inactive.
As for `CC(C1CC1)C(O)(Cn1cncn1)c1ccc(Cl)cc1` (stereo not given), the AC50 was 29.6 µM (active).
Regarding `CSC1=N[C@@](C)(c2ccccc2)C(=O)N1Nc1ccccc1`, the compound was classed as inactive.
On the same count and under the same terms, with `CCc1cccc(C)c1N(C(=O)CCl)C(C)COC` (stereo not given) the entry was “inactive”; with `CCCCSP(=O)(SCCCC)SCCCC`, “inactive”.
Turning to `CCC(CC)Nc1c([N+](=O)[O-])cc(C)c(C)c1[N+](=O)[O-]`, the AC50 is 12.6 µM (active).
As for `CCOP(=O)(NC(C)C)Oc1ccc(SC)c(C)c1` (stereo not given), the call was inactive.
On the same count and under the same terms, as for `CNc1cnn(-c2cccc(C(F)(F)F)c2)c(=O)c1Cl`, the entry is “inactive”.
For `CC(C)N(C(=O)SCC(Cl)=C(Cl)Cl)C(C)C`, the compound was classed as inactive.
Still for that read-out and setting: with `C[Si](Cn1cncn1)(c1ccc(F)cc1)c1ccc(F)cc1` the entry was “inactive”; with `CSc1nnc(C(C)(C)C)c(=O)n1N`, “inactive”.
On to `CCOP(=S)(OCC)OC(Cl)C(Cl)(Cl)Cl` (stereo not given), for which the half-maximal activity concentration (AC50) was 38.6 µM (active).
For the compound `O=C(O)c1cc(Oc2ccc(C(F)(F)F)cc2Cl)ccc1[N+](=O)[O-]`, the compound was called inactive.
Turning to `CC(C)[C@H](C(=O)O[C@H](C#N)c1cccc(Oc2ccccc2)c1)c1ccc(Cl)cc1`, the result was inactive.
The same measure, in the same setting: with `COP(=O)(NC(C)=O)SC` (stereo not given) the entry was “inactive”.
In the case of `CCCSP(=O)(OCC)Oc1ccc(Br)cc1Cl` (stereo not given), the half-maximal activity concentration (AC50) was 29.8 µM (active).
As to `CCOC(=O)CC(SP(=O)(OC)OC)C(=O)OCC` (stereo not given), the outcome was inactive.
On the same count and under the same terms, with `Cc1ccn2nc(S(=O)(=O)Nc3c(F)cccc3F)nc2n1` the entry was “inactive”.
Same read-out and setting: as for `Nc1nc(N)nc(NC2CC2)n1`, the entry is “inactive”.
The same measure, in the same setting: as for `CCCOCC(=Nc1ccc(Cl)cc1C(F)(F)F)n1ccnc1`, the entry is “inactive”; as for `N#CSCSC#N`, “inactive”.
Take `CC1(C(=O)Nc2ccc(O)c(Cl)c2Cl)CCCCC1`: the concentration at half-maximal activity (AC50) was 22.2 µM (active).
As for `Nc1c(Cl)cc([N+](=O)[O-])cc1Cl`, the compound was classed as inactive.
On the same count and under the same terms, as for `FC(F)C(F)(F)OCC(Cn1cncn1)c1ccc(Cl)cc1Cl` (stereo not given), the entry is “inactive”.
Same read-out and setting: with `CNC(=O)ON=C(C)SC` the entry was “inactive”; with `CCCCOC(=O)c1ccccc1C(=O)O`, “inactive”.
Consider `Cc1cc(C2CC2)nc(Nc2ccccc2)n1`, for which the AC50 was 50 µM (active).
Take `CNC(=O)ON=C(SC)C(=O)N(C)C`: the compound was called inactive.
Same read-out and setting: as for `COc1cccc(C(=O)NN(C(=O)c2cc(C)cc(C)c2)C(C)(C)C)c1C`, the entry is “inactive”; as for `CCOP(=O)(OCC)Oc1cc(C)nc(C(C)C)n1`, “inactive”; as for `CN(C)C(=O)Nc1cccc(C(F)(F)F)c1`, “inactive”.
Take `CC(COc1ccc(Oc2ccccc2)cc1)Oc1ccccn1` (stereo not given): the outcome was inactive.
On to `C#CCC1=C(C)C(OC(=O)C2C(C=C(C)C)C2(C)C)CC1=O` (stereo not given), for which the compound was called inactive.
Regarding `CCNc1nc(Cl)nc(NC(C)(C)C#N)n1`, the outcome was inactive.
Consider `CCOP(=S)(OCC)SCCSCC`, for which the compound was called inactive.
With `CC(Oc1cccc(Cl)c1)C(=O)O` (stereo not given), the compound was classed as inactive.
Same read-out and setting: with `C[N+]1(C)CCCCC1` the entry was “inactive”.
Same read-out and setting: with `CCCCN(CC)c1c([N+](=O)[O-])cc(C(F)(F)F)cc1[N+](=O)[O-]` the entry was “inactive”; with `COc1ccc(C(=CC(=O)N2CCOCC2)c2ccc(Cl)cc2)cc1OC`, “inactive”.
